# This is a sample that favours compounds with a hit; in the whole collection about 3.6% have one here.
# KAT2A inh: GCN5L2 (KAT2A) acetyltransferase inhibition. Q92830. GCN5L2 HAT assay, ThioGlo1 CoA-SH fluorescence. Potency, µM (highest dose often 58.9 µM), inactives show at the highest dose activity change, negative = inhibition, hits mostly inhibitors. 0.21% of 390,000 active. AID 504327; note: % is set by controls: 0 for no effect and ±100 for the full control effect
# Target sequence (Q92830 whole entry, looked up): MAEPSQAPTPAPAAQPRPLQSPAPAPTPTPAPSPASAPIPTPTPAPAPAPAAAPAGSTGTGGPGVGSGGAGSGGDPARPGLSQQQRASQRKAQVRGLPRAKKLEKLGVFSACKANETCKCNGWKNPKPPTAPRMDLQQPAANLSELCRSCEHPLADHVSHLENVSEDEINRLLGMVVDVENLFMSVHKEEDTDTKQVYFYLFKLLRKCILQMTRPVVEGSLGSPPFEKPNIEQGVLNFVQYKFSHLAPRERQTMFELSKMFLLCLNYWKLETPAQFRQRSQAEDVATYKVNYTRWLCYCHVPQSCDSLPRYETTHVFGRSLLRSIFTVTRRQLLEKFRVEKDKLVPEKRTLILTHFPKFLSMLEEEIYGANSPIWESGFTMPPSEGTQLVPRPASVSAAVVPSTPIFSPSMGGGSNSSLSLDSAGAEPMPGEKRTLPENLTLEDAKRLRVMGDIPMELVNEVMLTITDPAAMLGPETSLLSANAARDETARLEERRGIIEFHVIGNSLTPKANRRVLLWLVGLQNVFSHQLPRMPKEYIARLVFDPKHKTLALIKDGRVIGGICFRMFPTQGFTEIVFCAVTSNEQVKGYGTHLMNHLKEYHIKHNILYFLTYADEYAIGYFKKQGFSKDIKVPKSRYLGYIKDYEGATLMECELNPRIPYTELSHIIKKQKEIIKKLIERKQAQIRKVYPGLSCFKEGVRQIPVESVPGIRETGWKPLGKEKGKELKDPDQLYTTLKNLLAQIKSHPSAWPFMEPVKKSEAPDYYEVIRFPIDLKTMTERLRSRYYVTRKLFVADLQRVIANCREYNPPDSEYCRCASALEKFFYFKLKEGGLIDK
#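 GCN5L2 (20nM final) in 50mM HEPES, 0.1mM EDTA pH 7.5, 0.01% Tween-20 was preincubated 15 min at room temperature with compound, then given ThioGlo1 (50uM), H3(1-25) peptide (75uM) and acetyl-CoA (70uM); CoA-thiol fluorescence (Ex340/Em540) was read at 0 and 20 min.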
# JMJD2E inh: blocks human JMJD2E demethylase activity | Potency, µM (titrated, usually from 57.1 µM), for the others: at the top dose activity change, negative = inhibition, usual class: inhibitors | AID 2147 | JMJD2E catalytic domain, FDH-coupled NADH fluorescence (FDH is formaldehyde dehydrogenase) | B2RXH2 | 1.6% of 230,000 active; active = well fitted inhibition curve with a large enough effect, not every such curve was filed as active; inconclusive = small, poorly fitted or top-dose-only effect, or another doubt; inactive = no such curve, though single readings can be large or run the other way;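 note: 0% = wells with enzyme and -100% = buffer wells without enzyme; nearly all actives have a fitted effect of over 50% in size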
# IMPase Li inh: membrane-permeable IMPase blocker, potentiated with lithium | CHO-M1 cells, IP1 TR-FRET (IP-One), carbachol + lithium | 0.35% of 210,000 active | AID 1457 | Potency, µM (doses to about 59.4 µM), for the others: at the highest dose activity, negative = IMPase inhibition, actives largely listed as inhibitors;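 note: IP1 builds up when IMPase is blocked and the TR-FRET signal falls; plate controls were basal vehicle for no effect and high inhibitor control for full effect; nearly all actives have a fitted effect of over 50% in size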
#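 CHO cells stably expressing M1 receptor (2000/well, cultured 16–30 h) treated 30 min at 37C with compound plus low lithium. Cytosolic IP1 by TR-FRET (665/620 ratio and 620 channel) after 10 min lysis; AC50 by Hill fit.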
# NPSR antag: neuropeptide S receptor (human) antagonism, cAMP. Q6W5P4. CHO-NPSR cells, cAMP TR-FRET, antagonist mode. Potency, µM (titrated, usually from 38.3 µM), for the others: at the top dose activity change, negative = inhibition, usual class: inhibitors. 1% of 220,000 active. AID 1461; note: % is set by controls: 0 for no effect and ±100 for the full control effect; nearly all actives have a fitted effect of over 50% in size
# Sfp inh: inhibitors of Bacillus subtilis Sfp phosphopantetheinyl transferase. Q9F4F7. Biochemical Sfp PPTase activity, qHTS. Potency, µM, for inactives: largest response in the series, negative = inhibition, hits mostly inhibitors. 3.5% of 310,000 active. AID 1490;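 note: the enzyme is Sfp with the accession as filed and its product quenches rhodamine fluorescence; 0% = enzyme reaction without inhibitor and -100% = no enzyme wells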
#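 Compounds were incubated with enzyme (final 15 nM) for 15 min at room temperature before substrate addition started the reaction. Fluorescence at 525 nm excitation, 598 nm emission was recorded immediately and after 30 minutes.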
# Epigenetic reg: epigenetic control regulation, reporter derepression | murine LDR cells, GFP reporter derepression, 30 h | Potency, µM (highest dose often 53.9 µM), without a hit: top-dose GFP activation, hits mostly activators | 0.2% of 280,000 active; note: % of control where 0% means no effect; nearly all actives have a fitted effect of over 60% in size
#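 Murine LDR cells carrying a silenced, genomically integrated CMV-driven GFP reporter were exposed to compound for 30 hours at 37 C. After PBS washes, GFP-positive cells (20–120 um objects) were counted by laser-scanning microplate cytometry.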
# * = called active by the depositor; ? = inconclusive; . = no result given; ! = not confirmed by another sample; [ ] = another dose, or the depositor's remark. Unless noted, calls come from the whole dose curve; as a rule, active = well fitted curve in the direction sought with a large enough effect; inconclusive = small, poorly fitted or top-dose-only effect, or another doubt; inactive = no such curve, though single readings can be large; an effect the other way counts as inactive or inconclusive. Potency is the fitted concentration of half-maximal effect.
SMILES,KAT2A inh,JMJD2E inh,IMPase Li inh,NPSR antag,Sfp inh,Epigenetic reg
Cc1cc(C)c2nc(-c3ccccn3)cc(C(=O)Nc3ccc(S(=O)(=O)Nc4cc(C)on4)cc3)c2c1,?,?,10%[38.3 µM],10µM*,?,-1%
COCCNc1ncnc2ccc(-c3cccc(OC)c3)cc12,-12%,.,22%,.,6%,.
O=C1c2ccccc2C(=O)c2cc(S(=O)(=O)Nc3cccc4cccnc34)ccc21,.,.,.,.,7%,.
CC(NC(=O)c1cc2ccccc2o1)c1ccccc1 (stereo unspecified),-2%,-3%,5%,15%,-8%,16µM*!
CN(C)c1ccc(NC(=S)c2ccccn2)cc1,-4%,18µM*,0%,-33%,45µM*,?
S=c1nc[nH]c2c1sc1nc(N3CCOCC3)c3c(c12)CCCC3,-5%,-86%,11µM*,-39%,8%,1%
CCC(CNc1cc(OC)cc2cccnc12)NC1CCCCC1 (stereo unspecified),-2%,16%,.,23%,45µM*,1%
COc1ccc(CNc2ncncc2-c2ccc(N(C)C)cc2)c(OC)c1,-19%,.,0%,.,79µM*,.
CC(=O)c1ccc(NC(=O)CNCc2cccs2)cc1,-1%,.,.,.,-25%,.
COc1ccccc1-c1nccc(NCc2cccs2)n1,?,.,27%,.,79µM*,.
CCn1c(=O)cc(OCC(=O)NCc2ccco2)c2ccccc21,0%,0%,-3%[38.3 µM],-15%[46.1 µM],-1%,-1%
CCn1c(C)cc(/C=C2\NC(=O)N(CC(=O)Nc3cccc(C)c3)C2=O)c1C,-3%,?,-1%[38.3 µM],8%[46.1 µM],-6%,-2%
Cc1cc(-c2ccc(N=Nc3ccc4c(S(=O)(=O)O)cc(S(=O)(=O)O)c(N)c4c3O)c(C)c2)ccc1N=Nc1ccc2c(S(=O)(=O)O)cc(S(=O)(=O)O)c(N)c2c1O,3.2µM*,?,272%,.,10µM*!,-1%
O=C(NC1CCCCC1)c1nn2c(C(F)(F)F)cc(-c3ccco3)nc2c1Br,-10%,2%,?,-2%[46.1 µM],50µM*,16%
CCN(CC)c1ccc(S(=O)(=O)N2CCOCC2)cc1NC(=O)Nc1ccccc1,-18%,.,.,.,.,.
O=C(NCc1ccccc1)c1ccc(NC(=O)c2ccco2)cc1,?,.,.,.,7%,.
COc1cc(/C=C2\SC(=S)N(C(C(=O)O)c3ccccc3)C2=O)cc(OC)c1OC (stereo unspecified),-8%,0%,.,-21%,50µM*,-1%
COc1ccc(C(=O)N/N=C/c2ccc(OC)c(CN3CCc4cc(OC)c(OC)cc4C3C)c2)cc1 (stereo unspecified),-5%,?,17%,-30%,100µM*,5%
O=C(NCc1ccccn1)Nc1ccc2c(c1)OCO2,-10%,-26%,12%[38.3 µM],11%[46.1 µM],79µM*,-1%
COC(=O)N1C(/C=C/c2ccc3c(c2)OCO3)=Cc2ccccc2C1CC(C)=O (stereo unspecified),.,?,11%,.,-2%,.
O=C(CCN1CCN(c2ccccc2F)CC1)c1ccc(Br)cc1,-10%,25µM*,.,-13%[46.1 µM],-26%,3%
O=C(CC(C(=O)O)c1ccc(Cl)cc1)c1ccccc1 (stereo unspecified),-3%,6%,-12%,-7%,1%,-3%
CC(C)[C@H](Nc1ccc(C(F)(F)F)cc1[N+](=O)[O-])C(=O)O,-6%,-2%,.,-17%,36%,-1%
Cc1ccc(CNC(C)c2ccccc2)s1 (stereo unspecified),-1%,.,.,.,.,0%
O=C(Cn1cnc2c(cnn2-c2ccc(F)cc2)c1=O)NCc1ccco1,-4%,8%,-13%[38.3 µM],?,4%,0%
SMILES,KAT2A inh,JMJD2E inh,IMPase Li inh,NPSR antag,Sfp inh,Epigenetic reg
CC(N1CCOC1=O)S(=O)(=O)c1ccccc1 (stereo unspecified),0%,?,9%[38.3 µM],-4%[46.1 µM],63µM*,2%
Cc1nc(NC2CCCCC2)c2nc(-c3ccccc3)n(CCN3CCCC3)c2n1,.,?,2%,.,0%,6%
O=C(CSc1nnc(CNC(=O)c2ccco2)o1)c1ccccc1,1%[0.501 µM],7%,19%[38.3 µM],-10%[46.1 µM],71µM*,2%
O=[N+]([O-])c1cccc(-c2ccc(/C=N/NC(=S)Nc3cccc(F)c3)o2)c1,-4%,3%,.,-19%,-6%,1%
Nc1cc(S(=O)(=O)Nc2ccc(Cl)cc2)ccc1N1CCOCC1,-11%,-7%,.,-9%,20µM*,-3%
CCC1(c2ccccc2)NC(=S)N(c2ccc(C)cc2)N1 (stereo unspecified),?,?,3%,6%,50µM*,-1%
COCCn1c(=O)c(-c2ccc(F)cc2)nc2cnc(N3CCOCC3)nc21,-16%,.,2%,.,34%,.
CCOc1cccc(-c2nnc(SCC(=O)Nc3cc(OC)cc(OC)c3)n2N)c1,-4%,2%,25µM*,-22%[46.1 µM],-5%,-2%
COc1cccc([C@@H]2Oc3ccc(OC)cc3C[C@H]2OC(=O)NCc2ccco2)c1,.,0%,-9%,.,-3%,5%
CC(=O)OCC(=O)[C@]12OC(C)(C)O[C@@H]1C[C@H]1[C@H]3CC=C4C[C@@H](O)CC[C@]4(C)[C@H]3CC[C@]12C,.,.,8%,.,.,.
CCS(=O)(=O)c1ncc(N(Cc2ccco2)Cc2ccccc2F)c(C(=O)Nc2cccc(Cl)c2)n1,-9%,.,.,.,.,-3%
COc1ccc(S(=O)(=O)Nc2c(C(=O)O)[nH]c3ccc(OC)cc23)c(OC)c1,-13%,.,.,.,25µM*,.
CC(C)C[C@@H](CC(=O)N[C@H](CC(=O)N[C@@H]1CCCC[C@H]1C(=O)N[C@H](CC(=O)N[C@@H](CCC(=O)O)CC(=O)O)CC(C)C)C(C)C)NC(=O)[C@@H]1CNCC[C@H]1N,.,-18%,11%,.,-21%,-1%
C/C(=N\Nc1ccc(Cl)c(C(=O)O)c1)c1ccccn1,-14%,-4%,.,11%,79µM*,-1%
